In the library only some 4.7% were active in any assay of this set; here they are far more common.
HepG2 tox-1 – counter-screen for TGF-b inhibitors: cytotoxicity in HepG2 cells | HepG2 CAGA-GFP viability, ATP luminescence, 18 h | Potency, µM (top dose mostly 46.1 µM), most hits filed as cytotoxic | actives 0.76% (n = 410,000) | AID 588856
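HepG2 CAGA-GFP cells (1000/well, DMEM with 1% FBS) received compound, then TGF-beta at 500 pg/mL final, and were incubated 18 hours at 37 degrees C. Viability was read by CellTiter-Glo luminescence. Media-only wells were set as complete cell-killing and DMSO as no toxicity.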
D3 antag – blocks the human D3 dopamine receptor; D3R cells, DiscoveRx beta-arrestin luminescence, antagonist mode; hits give low values; max response, negative = inhibition, %; actives 2.5% (n = 360,000); AID 652054; in the data active = max response below about -50%; inconclusive = no clear call, values can overlap the other calls
Target sequence (P35462 whole entry, looked up): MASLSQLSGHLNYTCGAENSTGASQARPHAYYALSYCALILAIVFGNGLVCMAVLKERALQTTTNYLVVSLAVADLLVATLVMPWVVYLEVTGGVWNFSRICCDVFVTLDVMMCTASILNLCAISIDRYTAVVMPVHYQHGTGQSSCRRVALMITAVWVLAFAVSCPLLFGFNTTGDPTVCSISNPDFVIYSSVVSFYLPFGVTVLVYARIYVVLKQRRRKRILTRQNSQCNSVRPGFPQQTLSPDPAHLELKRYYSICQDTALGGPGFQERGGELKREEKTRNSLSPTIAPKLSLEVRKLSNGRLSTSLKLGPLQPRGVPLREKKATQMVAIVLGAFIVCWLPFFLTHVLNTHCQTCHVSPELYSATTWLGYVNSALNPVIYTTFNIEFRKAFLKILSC
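Cells expressing the human receptor were seeded at 1500 cells/well, incubated overnight at 37 degrees C in 5% CO2, then exposed to library compounds with dopamine controls for 90 minutes at 37 degrees C before luminescent detection.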
TGFb SMAD3 inh – blocks TGF-b signaling. HepG2 CAGA-GFP TGF-b/SMAD3 reporter, GFP fluorescence, 18 h; TGF-beta stimulated, 500 pg/mL final. Potency, µM (highest dose often 46.1 µM), usual class: inhibitors. actives 1.2% (n = 410,000); note: nearly all actives have a fitted effect of over 65% in size
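Inhibition of TGF-beta-driven CAGA-GFP reporter expression in HEPG2 cells is measured by cellular GFP fluorescence after 18 h stimulation with 500 pg/mL recombinant TGF-beta in 1% FBS medium at 37 degrees C.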
DRD3 agonist – agonists of human D3 dopamine receptor; D3R DiscoveRx beta-arrestin cells, luminescence, 90 min; max activation, %; P35462; actives 0.58% (n = 410,000); in the data active = max activation above about 30%
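Agonist-mode cell screen: cells plated at 1500/well and incubated overnight at 37 °C, then exposed to library compounds for 90 min at 37 °C. Detection reagent was added for 30–60 min at room temperature, and luminescence was read.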
ATXN2 expr inh – inhibitors of ATXN2 expression; actives 0.72% (n = 360,000); HEK-293 ATXN2-luciferase reporter, luminescence, 24 h; Potency, µM (highest dose often 57 µM), usual class: inhibitors; note: nearly all actives have a fitted effect of over 55% in size
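ATXN2-luciferase reporter cells (luciferase flanked by upstream and downstream ATXN2 gene portions) were treated 24 h at 37 °C with compounds at up to 57 uM. SteadyGlo luminescence gave expression; GF-AFC fluorescence gave viability.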
ATXN viability – cell viability loss in ATXN counter-screen; S2 cells (HEK-293 line with an ATXN2-luciferase reporter) viability, CellTiter-Fluor protease fluorescence, 24 h; Potency, µM (series often up to 56.7 µM), actives largely listed as cytotoxic; AID 651635; actives 0.49% (n = 400,000); note: nearly all actives have a fitted effect of over 40% in size
TGFb confirm – TGF-b pathway inhibition, cherry-pick retest. HepG2 CAGA-GFP TGF-b reporter, GFP fluorescence, 18 h; cells stimulated with TGF-beta, 500 pg/mL. Potency, µM (doses to about 46.1 µM), usual class: inhibitors. actives 63% (n = 1,600). shares compounds with TGFb SMAD3 inh. AID 720534; note: nearly all actives have a fitted effect of over 65% in size
HepG2 tox-2 – toxic to HepG2 cells in TGF-b counterscreen; HepG2 CAGA-GFP viability, ATP luminescence, 18 h; cells stimulated with TGF-beta, 500 pg/mL; shares compounds with TGFb SMAD3 inh; Potency, µM (series often up to 46.1 µM), most hits filed as inhibitors; actives 27% (n = 1,600); AID 720535; note: nearly all actives have a fitted effect of over 70% in size
CCL64 TGFb inh – TGF-b inhibition, CCL64 orthogonal assay; shares compounds with TGFb SMAD3 inh; CCL64 CAGA-GFP reporter, TGF-b stimulated, GFP fluorescence, 18 h; Potency, µM (series often up to 46.1 µM), hits mostly inhibitors; actives 41% (n = 1,600); AID 720536; note: nearly all actives have a fitted effect of over 65% in size
COP TGFb inh – validation of TGF-b inhibitors in HepG2 COP promoter reporter. HepG2 COP-GFP TGF-b reporter, GFP fluorescence, 18 h; cells stimulated by added recombinant TGF-beta. actives 3% (n = 1,600). shares compounds with TGFb SMAD3 inh. Potency, µM (titrated, usually from 46.1 µM), usual class: inhibitors. AID 720537; note: nearly all actives have a fitted effect of over 70% in size
Each line names hits and unclear results; the compound was inactive in the other large screens (follow-up assays come after a bar, where shown); ! = a repeat was not active. Unless noted, calls come from the whole dose curve; as a rule, active = well fitted curve in the direction sought with a large enough effect; inconclusive = small, poorly fitted or top-dose-only effect, or another doubt; inactive = no such curve, though single readings can be large; an effect the other way counts as inactive or inconclusive.

Cc1cc2c(cc1C)N[C@]1(C[C@H]3CCCC(=O)N4CC[C@@H](C1)[C@@H]34)C(=Nc1ccccc1C)N2	none (no result: D3 antag, DRD3 agonist, ATXN2 expr inh, ATXN viability)
COCCN1CCN(C(=O)c2cnn(-c3ncc4c(n3)-c3ccc(OC)cc3CC4)c2C2CC2)CC1	none (no result: HepG2 tox-1, D3 antag, TGFb SMAD3 inh, DRD3 agonist, ATXN2 expr inh)
COc1ccc2c(Oc3ccc(NC(=O)c4c(C)n(CC(C)(C)O)n(-c5ccccc5)c4=O)nc3)ccnc2c1	none (no result: HepG2 tox-1, D3 antag, TGFb SMAD3 inh, DRD3 agonist, ATXN viability)
Cc1nc2c(o1)C(=O)c1ccccc1C2=Nc1ccccc1	HepG2 tox-1 1.41µM, D3 antag inconclusive, TGFb SMAD3 inh 1.26µM, ATXN2 expr inh 28.2µM (no result: ATXN viability) | TGFb confirm 3.66µM | HepG2 tox-2 4.11µM | CCL64 TGFb inh 5.8µM | COP TGFb inh 4.11µM
CC(C)CN(CC(C)C)CC(O)Cn1cc(/C=C/C(=O)c2ccccc2)c2ccccc21 (centres undefined)	none (no result: D3 antag, ATXN viability)
Cc1ccc(-c2ccc3c(c2)O[C@H](CN(C)C(=O)Nc2ccc(C(F)(F)F)cc2)[C@H](C)CN([C@H](C)CO)S3(=O)=O)cc1	TGFb SMAD3 inh 22.4µM, ATXN viability inconclusive | TGFb confirm 18.4µM | HepG2 tox-2 inconclusive | CCL64 TGFb inh inconclusive | COP TGFb inh inactive
C[C@H](CO)N1C[C@H](C)[C@H](CN(C)S(=O)(=O)c2cccs2)Oc2ccc(NC(=O)Nc3ccc4c(c3)OCO4)cc2CC1=O	TGFb SMAD3 inh inconclusive, ATXN viability inconclusive | TGFb confirm inconclusive | HepG2 tox-2 inactive | CCL64 TGFb inh inactive | COP TGFb inh inactive
O=C(c1ccco1)N1CCN(c2ncnc3scc(-c4ccc(F)cc4)c23)CC1	TGFb SMAD3 inh 18µM | TGFb confirm 16µM | HepG2 tox-2 inactive | CCL64 TGFb inh inactive | COP TGFb inh inactive
CN(CCCC1CCCC1)C(=O)c1cc(COc2ccc(F)cc2F)on1	TGFb SMAD3 inh 10µM | TGFb confirm 21µM | HepG2 tox-2 inconclusive | CCL64 TGFb inh 26µM | COP TGFb inh inactive
Cc1ccccc1NC(=O)c1ocnc1C	none
COc1cccc(N2C(=O)N(CC(=O)NCc3cccc(OC)c3OC)c3ccccc3S2(=O)=O)c1	none (no result: D3 antag)
Cc1oc2cc(Br)c(O)c(Br)c2c1-c1ccccc1	TGFb SMAD3 inh 10µM | TGFb confirm inconclusive | HepG2 tox-2 inactive | CCL64 TGFb inh inconclusive | COP TGFb inh inactive
Cc1cccc(-c2cnc(C)nc2C2CCCN(C(=O)c3cccc(Cn4cccn4)c3)C2)c1 (centres undefined)	none (no result: HepG2 tox-1, D3 antag, TGFb SMAD3 inh, DRD3 agonist, ATXN2 expr inh)
Cc1ccc(NC(=O)c2ccc(Nc3c([N+](=O)[O-])cc([N+](=O)[O-])cc3[N+](=O)[O-])cc2)cc1	D3 antag -77, TGFb SMAD3 inh 13µM, ATXN2 expr inh 20µM (no result: ATXN viability) | TGFb confirm 8.2µM | HepG2 tox-2 inconclusive | CCL64 TGFb inh 6.5µM | COP TGFb inh inactive
Cc1ccc(NC(=O)c2c(C)oc3ncn(C)c(=O)c23)cc1F	none (no result: D3 antag)
CCOC(=O)c1cc(C)n(CC2CCC(C(=O)Nc3ccc(OCC)cc3)CC2)c1C (centres undefined)	TGFb SMAD3 inh inconclusive (no result: D3 antag, ATXN2 expr inh, ATXN viability)
CCOc1ccc(Nc2ncnc3c2c(-c2ccccc2)cn3-c2cccc(C)c2)cc1	none (no result: D3 antag, ATXN2 expr inh, ATXN viability)
NCCCNc1nc(N)c([N+](=O)[O-])c(NC2CCCCC2)n1	TGFb SMAD3 inh 5.01µM (no result: ATXN2 expr inh) | TGFb confirm 4.61µM | HepG2 tox-2 inconclusive | CCL64 TGFb inh 5.8µM | COP TGFb inh inactive
O=C(Nc1cccc(Cl)c1)Nc1csc([N+](=O)[O-])c1	HepG2 tox-1 10µM, TGFb SMAD3 inh inconclusive, ATXN2 expr inh inconclusive, ATXN viability inconclusive | TGFb confirm 10.3µM | HepG2 tox-2 16.4µM | CCL64 TGFb inh 9.2µM | COP TGFb inh inactive
NC1=NC[C@@H](Cc2ccc(O)cc2)N1CCC12CC3CC(CC(C3)C1)C2	D3 antag inconclusive, TGFb SMAD3 inh 10µM, ATXN2 expr inh inconclusive, ATXN viability inconclusive | TGFb confirm inactive | HepG2 tox-2 inactive | CCL64 TGFb inh inactive | COP TGFb inh inactive
Cc1ccn2c(=O)c(NC(=O)c3cccc([N+](=O)[O-])c3C)c(C)nc2c1	none (no result: D3 antag, ATXN2 expr inh, ATXN viability)
COc1ccc(CNC(=O)c2nc(S(=O)(=O)Cc3ccccc3)ncc2Cl)cc1	HepG2 tox-1 12.6µM, D3 antag -97.1, TGFb SMAD3 inh 6.31µM, ATXN viability 17.8µM (no result: ATXN2 expr inh) | TGFb confirm 3.66µM | HepG2 tox-2 16.4µM | CCL64 TGFb inh 2.31µM | COP TGFb inh inconclusive
CC(C)(C)S(=O)N1Cc2cc(C(=O)N3CCOCC3)nc(-c3cccc(Br)c3)c2[C@H]1CCO (some centres undefined)	TGFb SMAD3 inh inconclusive
O=C(Nc1cccc(C(F)(F)F)c1)C1Cc2c(-c3ccc(Cl)cc3)ccnc2O1 (centres undefined)	TGFb SMAD3 inh 8.9µM, ATXN viability inconclusive | TGFb confirm inconclusive | HepG2 tox-2 inconclusive | CCL64 TGFb inh inconclusive | COP TGFb inh inactive
COc1ccccc1CCNCc1cc2cccc(C)c2nc1-c1cccs1	none (no result: HepG2 tox-1, D3 antag, TGFb SMAD3 inh, DRD3 agonist, ATXN2 expr inh)
CC(=O)O[C@H]1C[C@@H]2CC[C@H]3[C@H]4C[C@H]([N+]5(C)CCCCC5)[C@@H](OC(C)=O)[C@@]4(C)CC[C@@H]3[C@@]2(C)C[C@H]1N1CCCCC1	none (no result: HepG2 tox-1, D3 antag, TGFb SMAD3 inh, DRD3 agonist, ATXN viability)
FC(F)(F)c1ccccc1Cc1c(-c2ccccc2)nc2ccc(Cl)cn12	TGFb SMAD3 inh 16µM | TGFb confirm inconclusive | HepG2 tox-2 inactive | CCL64 TGFb inh inactive | COP TGFb inh inactive
Cc1ccc(N2CCN(C(=O)c3cc(C(=O)c4ccccc4C)c[nH]3)CC2)c(C)c1	TGFb SMAD3 inh 17.8µM, ATXN viability inconclusive | TGFb confirm 6.51µM | HepG2 tox-2 inactive | CCL64 TGFb inh inconclusive | COP TGFb inh inactive
Cn1c(=O)oc2cc(S(=O)(=O)N3CCC(C(=O)N4CCN(c5ccccc5F)CC4)CC3)ccc21	none (no result: D3 antag)
Cc1cc(C)c2oc(C(=O)Nc3sc4c(c3C(=O)NCc3ccco3)CCC4)cc(=O)c2c1	ATXN viability inconclusive (no result: D3 antag)
COCCCNC(=S)Nc1ccc(C)cc1[N+](=O)[O-]	none
Brc1ccc[n+](CCC2CCCCC2)c1	none (no result: D3 antag, DRD3 agonist, ATXN2 expr inh, ATXN viability)
Cc1ccc(CS(=O)(=O)c2ncc(Cl)c(C(=O)Nc3ccc(OC(F)F)cc3)n2)cc1	HepG2 tox-1 17.8µM, D3 antag -63.3, TGFb SMAD3 inh 10µM, ATXN2 expr inh inconclusive, ATXN viability inconclusive | TGFb confirm 8.2µM | HepG2 tox-2 16.4µM | CCL64 TGFb inh 3.26µM | COP TGFb inh inconclusive
CC(C)(C)OC(=O)C[C@H]1C/C=C\C[C@@H](CC(=O)NCCO)C(=O)NC[C@H](c2ccccc2)OC1=O	none

High-throughput results (PubChem BioAssay)
